The text below walks through data of PubChem BioAssay AID720697 (Broad Institute, 2013).

Measured potencies and affinities stand elsewhere. Records with an inconclusive call do not appear. Calls of active or inactive are those of the source.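 How the source made its calls: active means signal loss with fitted half-maximal concentration at or below twice the top valid tested dose in every test run; inconclusive means runs disagree, flat 30 to 70% signal loss, or poor fit; inactive means all runs flat, opposite direction, or potency beyond limit.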

This assay can be described thus: HEK293T cytotoxicity, dose response, cytotoxicity control for miR-122 modulator project, cell-based, inhibitor set, cherry-pick, set 2 (AID 720697). The conditions noted are these: HEK293T viability, CellTiter-Glo luminescence, 48 h; series mostly up to 26 µM. In general terms: Cellular ATP, detected with luciferase, serves as a proxy for viable cell number.
`N=c1c2c(-c3ccccc3)c(-c3ccccc3)n(Cc3ccccc3)c2ncn1CCO`: the outcome was inactive.
Regarding `COc1cccc(-c2csc(N3CCN(CC(=O)Nc4ccc5c(c4)OCO5)CC3)n2)c1`, the result was inactive.
Turning to `CCN(C[C@@H]1N[C@@H](CO)[C@H]1c1ccc(-c2cccc(F)c2)cc1)C(=O)CN(C)C`, the result was inactive.
Regarding `CC(C)C(=O)Nc1ccc2c(c1)C(=O)N(C)[C@@H]1CC[C@@H](CC(=O)N[C@H](C)c3ccccc3)O[C@@H]1CO2`, the outcome was inactive.
